Calls of active or inactive are those of the source.
Tests used:
[1] = optical density shifts of acrAB sulA E. coli – strain DRC41, OD650, 48 h, E. coli filamentation inducer project, primary screen (AID 1152); conditions: higher = more signal, called active from +8 up or from −8 down;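 further: E. coli MC1000 strain DRC41 lacking acrAB efflux pump and sulA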
[2] = probe aLefty1 binding on compound microarray – biochemical, small-molecule microarray, 635/667 nm fluorescence, primary screen (AID 1153); conditions: higher = more signal;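 further: score merges spot fluorescence with signal-to-noise ratio from the scanned slide images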
[3] = plasmodial surface anion channel blockers, osmotic lysis – cell-based, P. falciparum Indochina, OD700, 1 h, primary screen (AID 1154); conditions: P. falciparum Indochina infected RBC osmotic lysis, higher = more signal, called active from +8 up or from −8 down
[4] = plasmodial surface anion channel blockers, osmotic lysis – cell-based, P. falciparum Indochina, OD700, 2 h, primary screen (AID 1155);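 further: lysis reports solute entry through the parasite surface anion channel PSAC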; conditions: P. falciparum Indochina infected erythrocytes, higher = more signal, called active from +8 up or from −8 down
[5] = changes in parasitized red cell lysis, either direction – P. falciparum Indochina, OD700, 3 h, PSAC antagonist project, primary screen (AID 1156); conditions: P. falciparum-infected erythrocytes, osmotic lysis, higher = more signal, called active from +8 up or from −8 down
[6] = plasmodial surface anion channel blockers, osmotic lysis – cell-based, P. falciparum Indochina, OD700, 18 h, primary screen (AID 1157); conditions: P. falciparum Indochina infected erythrocytes, osmotic lysis OD700, 18 h; higher = more signal, called active from +8 up or from −8 down
[7] = S6 kinase pathway phospho-S6 level changes – cell-based, A549, cytoblot, luminescence, serum-stimulated, primary screen (AID 1158); conditions: 5 h, higher = more signal;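 further: serum-stimulated A549 lung adenocarcinoma cells; signal is phosphorylated S6 detected by cytoblot immunostaining with HRP secondary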
[8] = target: NADPH oxidase 2 (Homo sapiens) (UniProt P04839); assay: compounds shifting NOX2 Amplex Red fluorescence – cell-based, HEK293-NOX2, PMA-stimulated, NOX inhibitor project, primary screen (AID 1159); conditions: 45 min, higher = more signal, called active from +8 up or from −8 down; further: test concentration not given here
NADPH oxidase 2 (Homo sapiens), sequence (P04839 whole entry, looked up): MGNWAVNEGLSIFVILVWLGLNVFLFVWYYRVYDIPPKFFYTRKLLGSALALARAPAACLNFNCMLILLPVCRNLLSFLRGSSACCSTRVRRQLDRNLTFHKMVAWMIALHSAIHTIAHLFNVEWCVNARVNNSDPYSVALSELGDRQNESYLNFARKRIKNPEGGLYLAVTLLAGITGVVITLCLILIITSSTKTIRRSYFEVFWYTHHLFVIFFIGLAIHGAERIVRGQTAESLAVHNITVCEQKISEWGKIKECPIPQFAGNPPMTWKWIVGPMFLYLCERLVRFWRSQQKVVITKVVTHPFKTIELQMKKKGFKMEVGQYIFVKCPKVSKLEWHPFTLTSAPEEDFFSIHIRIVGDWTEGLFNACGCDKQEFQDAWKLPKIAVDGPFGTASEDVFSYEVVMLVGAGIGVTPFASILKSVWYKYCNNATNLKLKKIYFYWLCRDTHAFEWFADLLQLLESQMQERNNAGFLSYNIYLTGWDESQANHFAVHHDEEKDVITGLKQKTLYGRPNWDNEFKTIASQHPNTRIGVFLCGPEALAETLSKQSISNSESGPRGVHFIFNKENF

[9] = target: NADPH oxidase 4 (Homo sapiens) (UniProt Q9NPH5); assay: compounds shifting NOX4 Amplex Red fluorescence – cell-based, HEK293-NOX4, tetracycline-induced, NOX inhibitor project, primary screen (AID 1160); conditions: HEK293-NOX4, Amplex Red H2O2 fluorescence, 45 min; higher = more signal, called active from +8 up or from −8 down
NADPH oxidase 4 (Homo sapiens), sequence (Q9NPH5 whole entry, looked up): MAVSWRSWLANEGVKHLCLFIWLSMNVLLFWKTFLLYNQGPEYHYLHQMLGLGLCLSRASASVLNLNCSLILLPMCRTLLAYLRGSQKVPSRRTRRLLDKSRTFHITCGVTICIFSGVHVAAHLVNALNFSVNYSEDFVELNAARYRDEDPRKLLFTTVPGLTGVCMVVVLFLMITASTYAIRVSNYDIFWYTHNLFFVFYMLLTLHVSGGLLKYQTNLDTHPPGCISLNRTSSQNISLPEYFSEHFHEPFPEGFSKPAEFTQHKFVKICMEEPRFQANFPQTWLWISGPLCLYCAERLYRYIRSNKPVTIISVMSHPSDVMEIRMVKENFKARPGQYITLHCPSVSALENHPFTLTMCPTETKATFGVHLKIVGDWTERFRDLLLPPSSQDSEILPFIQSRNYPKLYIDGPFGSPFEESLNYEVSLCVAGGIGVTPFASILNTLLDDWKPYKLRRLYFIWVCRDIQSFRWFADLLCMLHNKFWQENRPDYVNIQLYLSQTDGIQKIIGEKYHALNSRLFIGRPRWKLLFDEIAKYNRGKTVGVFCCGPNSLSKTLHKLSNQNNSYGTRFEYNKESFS

[10] = target: NADPH oxidase 5 (Homo sapiens) (UniProt Q96PH1); assay: compounds shifting NOX5 Amplex Red fluorescence – cell-based, HEK293-NOX5, NOX inhibitor project, primary screen (AID 1161); conditions: HEK293-NOX5, ionomycin, 45 min, higher = more signal
NADPH oxidase 5 (Homo sapiens), sequence (Q96PH1 whole entry, looked up): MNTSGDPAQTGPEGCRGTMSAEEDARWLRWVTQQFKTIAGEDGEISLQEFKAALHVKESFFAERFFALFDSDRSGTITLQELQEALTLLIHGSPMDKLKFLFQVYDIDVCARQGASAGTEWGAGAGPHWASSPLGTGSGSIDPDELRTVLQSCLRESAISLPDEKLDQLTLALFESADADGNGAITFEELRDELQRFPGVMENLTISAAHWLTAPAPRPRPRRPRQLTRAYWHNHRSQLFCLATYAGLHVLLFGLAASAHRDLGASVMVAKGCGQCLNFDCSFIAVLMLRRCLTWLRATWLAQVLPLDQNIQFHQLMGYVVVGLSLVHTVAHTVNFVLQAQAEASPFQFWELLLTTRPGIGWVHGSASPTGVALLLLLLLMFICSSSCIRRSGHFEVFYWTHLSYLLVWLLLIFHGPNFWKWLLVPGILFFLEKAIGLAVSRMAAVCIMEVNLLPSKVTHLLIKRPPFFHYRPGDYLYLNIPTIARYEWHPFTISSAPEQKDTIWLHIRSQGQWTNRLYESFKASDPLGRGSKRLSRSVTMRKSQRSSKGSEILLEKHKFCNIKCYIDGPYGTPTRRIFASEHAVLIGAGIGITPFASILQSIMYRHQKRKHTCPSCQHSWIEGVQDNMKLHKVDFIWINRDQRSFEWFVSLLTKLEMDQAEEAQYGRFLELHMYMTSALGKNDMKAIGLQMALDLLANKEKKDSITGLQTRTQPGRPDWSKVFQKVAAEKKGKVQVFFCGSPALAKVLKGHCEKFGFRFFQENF

Row | SMILES | z-score [1] | composite z-score [2] | z-score [3] | z-score [4] | z-score [5] | z-score [6] | z-score [7] | z-score [8] | z-score [9] | z-score [10]
1 | CC(C)NC(=O)[C@@]1(c2ccc([N+](=O)[O-])cc2)CC(=O)N(C2CCCCC2)[C@@H]1c1ccc(CO)cc1I | 1.36 (inactive) | 0.533 | 15.8 (active) | 2.08 (inactive) | 1.07 (inactive) | 0.966 (inactive) | -0.0892 | 0.824 (inactive) | -1.57 (inactive) | 1.45
2 | O[C@@H](Cc1ccccc1)[C@H]1C2C=CCCC=C2CN1Cc1cccc(Cl)c1 (stereo not given in full) | 1.31 (inactive) | 0.0701 | 2.58 (inactive) | 0.499 (inactive) | 1.33 (inactive) | 0.108 (inactive) | 0.399 | -0.318 (inactive) | -1.27 (inactive) | -0.609
3 | CC#CC(=O)Oc1ccccc1C=CC(=O)OCC | -0.158 (inactive) | -0.0011 | 8.09 (active) | 1.47 (inactive) | 0.692 (inactive) | 0.903 (inactive) | -0.275 | -0.405 (inactive) | -0.806 (inactive) | 1.8
4 | CC(C)C[C@@H]1NC(=O)[C@@H]2C[C@H](C(=O)O)[C@H](c3cccc(OCCO)c3)N2C1=O | 0.649 (inactive) | -0.0966 | 3.95 (inactive) | 0.373 (inactive) | -0.917 (inactive) | 0.0571 (inactive) | -0.129 | 1.34 (inactive) | 0.663 (inactive) | 2.01
5 | CCc1cccc(NC(=O)O[C@H]2[C@H](OC(=O)Nc3ccccc3-c3ccccc3)[C@@H](OC(=O)Nc3ccccc3-c3ccccc3)[C@@H](OC)O[C@@H]2CO)c1 | -1.5 (inactive) | 0.419 | 3.37 (inactive) | 0.995 (inactive) | -0.975 (inactive) | 1.31 (inactive) | -0.84 | -5.54 (inactive) | -1.18 (inactive) | -1.13
6 | CC(C)C(=C=CC[C@@H](O)c1ccc(OCCO)cc1)C[C@@H](O)COCc1ccccc1 | 1.45 (inactive) | 0.0341 | 8.51 (active) | -0.15 (inactive) | 0.776 (inactive) | -0.46 (inactive) | 4.27 | -2.13 (inactive) | -0.915 (inactive) | -2.41
7 | CO[C@H]1O[C@H](CO)[C@@H](OC(=O)Nc2ccc(Oc3ccccc3)cc2)[C@H](OC(=O)Nc2ccc3c(c2)OCO3)[C@H]1OC(=O)Nc1ccc2c(c1)OCO2 | 0.97 (inactive) | 0.523 | 7.24 (inactive) | 0.996 (inactive) | 0.902 (inactive) | 0.397 (inactive) | 1.2 | 0.706 (inactive) | -1.65 (inactive) | -0.714
8 | CCCCCN1CC=CC23O[C@@H]4C=CCCOC(=O)C4[C@H]2C(=O)N(CCCCCO)[C@@H]3C1=O (stereo not given in full) | 1.09 (inactive) | -0.0984 | 1.73 (inactive) | 1.1 (inactive) | 2.68 (inactive) | 0.575 (inactive) | 0.708 | 1.36 (inactive) | 0.228 (inactive) | 1.32
9 | CC(C)NC(=O)[C@@H]1c2ccccc2C(=O)N(C2Cc3ccccc3C2)[C@H]1c1ccc(CO)cc1 | 0.814 (inactive) | 0.11 | 3.41 (inactive) | 0.119 (inactive) | 0.121 (inactive) | 0.182 (inactive) | 0.0063 | -0.402 (inactive) | 0.0797 (inactive) | -0.994
10 | CC(C)C[C@@H]1NC(=O)[C@@H]2C[C@H](C(=O)NCc3ccc(F)cc3)[C@H](c3cccc(OCCO)c3)N2C1=O | 1.39 (inactive) | -0.204 | 8.19 (active) | 0.722 (inactive) | -1.79 (inactive) | 0.546 (inactive) | 0.74 | 1.33 (inactive) | 1.08 (inactive) | 1.44
11 | CN1C=C(C(=O)OCCS(C)(=O)=O)C(C(=O)OCCS(C)(=O)=O)=CC(c2ccc(CO)cc2)=CC1C1CC1 (stereo not given) | 0.225 (inactive) | -0.147 | 11.3 (active) | 1.46 (inactive) | -0.107 (inactive) | 0.897 (inactive) | 0.116 | -2.88 (inactive) | -1.13 (inactive) | -2.52
12 | COc1cc2c(cc1OC)CN(C(=O)[C@H]1[C@@H]3C(=O)O[C@@H](c4ccccc4)[C@@H](c4ccccc4)N3[C@@H](c3ccc(O)cc3)[C@]13C(=O)Nc1ccccc13)CC2 | -0.444 (inactive) | 0.0036 | 0.734 (inactive) | -0.397 (inactive) | -0.473 (inactive) | 0.801 (inactive) | 0.0493 | 0.96 (inactive) | 0.754 (inactive) | 1.37
13 | COc1ccccc1CN1C(=O)c2ccccc2[C@@H](C(=O)NC2CC2)[C@@H]1c1ccc(CO)cc1 | 0.818 (inactive) | 0.16 | 2.49 (inactive) | 0.873 (inactive) | 1.59 (inactive) | 0.818 (inactive) | -0.291 | 0.211 (inactive) | 0.48 (inactive) | 0.718
14 | COc1ccc(C(=O)Nc2ccc(CN3C(=O)[C@]4(O[C@H](CCO)[C@@H]([Si](C)(C)c5ccc(OC)cc5)[C@@H]4C)c4ccccc43)cc2)cc1 | -1.37 (inactive) | 0.199 | 5.29 (inactive) | 2.11 (inactive) | -0.205 (inactive) | 2.12 (inactive) | -1.38 | -6.37 (inactive) | -2.55 (inactive) | -1.54
15 | C=CCOC(=O)[C@H]1[C@@H]2C(=O)O[C@@H](c3ccccc3)[C@@H](c3ccccc3)N2[C@@H](c2ccc(OCCOC(=O)[C@H]3C[C@H]4C(=O)N[C@@H](CCCCNC(C)=O)C(=O)N4[C@H]3c3ccc(O)cc3)cc2)[C@]12C(=O)Nc1ccc(I)cc12 | -1.8 (inactive) | 0.204 | -0.858 (inactive) | 0.461 (inactive) | 0.675 (inactive) | -0.214 (inactive) | -0.635 | 1.36 (inactive) | 0.823 (inactive) | 0.935
16 | C=CCOC(=O)[C@H]1[C@@H]2C(=O)O[C@@H](c3ccccc3)[C@@H](c3ccccc3)N2[C@@H](c2ccc(OCCOC(=O)[C@H]3C[C@H]4C(=O)N[C@@H](CCCCNC(C)=O)C(=O)N4[C@H]3c3cccc(OCCO)c3)cc2)[C@]12C(=O)Nc1ccccc12 | -0.0842 (inactive) | 0.179 | 3.6 (inactive) | 1.52 (inactive) | 3.95 (inactive) | 1.01 (inactive) | -0.116 | 2.19 (inactive) | 1.93 (inactive) | 0.8
17 | CN1C(=O)C2C=CC(C(O)C3CC=CCC3)N(N(c3ccccc3)c3ccccc3)C2C1=O (stereo not given) | -0.866 (inactive) | 0.329 | 0.19 (inactive) | 1.01 (inactive) | -0.255 (inactive) | 1.29 (inactive) | -0.496 | -0.625 (inactive) | 0.21 (inactive) | 0.224
18 | CCN(CC)c1ccc(N2CC=CC34O[C@@H]5C=CCCOC(=O)C5[C@H]3C(=O)N(CCCCCCO)[C@@H]4C2=O)cc1 (stereo not given in full) | 3.12 (inactive) | -0.0361 | 1.25 (inactive) | 0.392 (inactive) | 0.474 (inactive) | -0.53 (inactive) | 0.872 | -0.089 (inactive) | 0.576 (inactive) | 0.762
19 | CCOC(=O)C[C@H]1[C@H](OC(=O)c2ccc(C(=O)c3ccccc3)cc2)[C@@H](NC(=O)c2ccccc2)c2cc(OCCCO)ccc2N1C(=O)c1ccc2ccccc2n1 | 0.181 (inactive) | -0.328 | 2.66 (inactive) | 0.748 (inactive) | -0.2 (inactive) | 0.454 (inactive) | -0.0519 | -1.14 (inactive) | 0.923 (inactive) | 1.94
20 | NC(=O)[C@@H]1[C@H]2C(=O)O[C@H](c3ccccc3)[C@H](c3ccccc3)N2[C@H](c2ccc(O)cc2)[C@@]12C(=O)Nc1ccccc12 | 0.428 (inactive) | 0.157 | 1.19 (inactive) | -0.619 (inactive) | -0.267 (inactive) | -2.21 (inactive) | 1.57 | -1.93 (inactive) | -1.13 (inactive) | -0.42
21 | CCCc1cc2c(n1Cc1cc(F)cc(F)c1)C(C)C1CN(C(=O)c3ccccc3)C(C)(C(=O)OC)C21 (stereo not given) | -1.55 (inactive) | 0.269 | 3.82 (inactive) | 0.144 (inactive) | 1.95 (inactive) | 0.251 (inactive) | -0.712 | -1.69 (inactive) | -2.91 (inactive) | -2.52
22 | COC(=O)[C@@]1(Cc2ccccc2)[C@H]2c3cc(C(=O)N4CCCC4)n(Cc4ccc(S(C)(=O)=O)cc4)c3C[C@H]2CN1C(=O)c1ccccc1 | -0.94 (inactive) | 0.198 | 1.98 (inactive) | 0.238 (inactive) | 0.716 (inactive) | 0.742 (inactive) | -0.121 | 0.613 (inactive) | -1.16 (inactive) | -1.9
23 | COCCOC(=O)N1C(=O)[C@@]2(c3cc(C#CCCO)ccc31)[C@H](C(=O)N1CCCCCCC1)[C@H]1C(=O)O[C@H](c3ccccc3)[C@H](c3ccccc3)N1[C@@H]2c1ccc(OCCO)cc1 | 0.712 (inactive) | 2.45 | 7.78 (inactive) | 1.37 (inactive) | -1.22 (inactive) | 0.982 (inactive) | -0.215 | 0.931 (inactive) | 0.94 (inactive) | 0.603
24 | CN1C(=O)C2C=CC(C(O)C#Cc3ccccc3)N(N3CCCCC3)C2C1=O (stereo not given) | -0.381 (inactive) | 0.807 | 1.24 (inactive) | 1.09 (inactive) | 0.83 (inactive) | 1.17 (inactive) | -0.726 | -0.23 (inactive) | 0.191 (inactive) | -0.26
25 | COc1cc(Br)cc(C(O)C2C=CC3C(=O)N(C)C(=O)C3N2N2CCCCC2)c1OC (stereo not given) | -1.8 (inactive) | 0.152 | 0.712 (inactive) | 1.27 (inactive) | 0.126 (inactive) | 1.17 (inactive) | -1.45 | 0.524 (inactive) | -3.5 (inactive) | -0.637

— PubChem BioAssay
